Source: PubChem BioAssay AID1578 (Sanford-Burnham Center for Chemical Genomics, 2009)
In all, about 290,000 compounds went through this assay and about 3,000 (1%) were called active. This excerpt belongs to a sample that is enriched for actives. Unmarked numbers belong to inactive results. No stated cut-off is given here; in the data, active means inhibition mostly above about 36% (no sharp cut-off); inactive means mostly below about 34%.

assay: NOD1 signaling inhibitors, primary screen, cell-based, luminescence, uHTS (AID 1578); conditions: NOD1-driven NF-kB luciferase reporter cells, at 4 µM, active compounds read high;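 further: HEK-293T reporter cells stimulated with the NOD1 agonist gamma-tri-DAP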

SMILES	inhibition
CC(NC(=O)c1ccccc1Cl)C1CC2CCC1C2 (configuration not stated)	-16.6%
COc1ccc(C=O)cc1Cn1ccnc1	-23%
Clc1ccc(-n2ncc3c(N4CCCCCC4)ncnc32)cc1	78.4% (active)
O=C(NCCc1ccccc1)C(=O)NCC1OCCN1S(=O)(=O)c1ccc(Cl)cc1 (configuration not stated)	-1.1%
COc1ccc(NC(=O)c2cc([N+](=O)[O-])ccc2N2CCCC2)cc1	-23.7%
CSc1ccccc1-c1n[nH]c(=S)o1	-15%
c1ccc2c(c1)CCN(c1ncnc3nc[nH]c13)C2	-40.8%
CC(=O)OC1C2CCC1C([N+]1(C)CCCCC1)CC2 (configuration not stated)	-31.7%
Cc1ccc(-c2csc(C3=C(O)CN(NC(=O)c4ccc([N+](=O)[O-])cc4)C3=N)n2)cc1	3.2%
CC12C(=O)N(c3ccccn3)C(=O)C1C1C=CC2C1 (configuration not stated)	15.9%
Cc1ccc(N(CC(=O)Nc2ccc3c(c2)OCCO3)S(C)(=O)=O)cc1	-32.2%
COc1ccc2cnn(CCOc3ccccc3)c(=O)c2c1OC	-63%
Cc1ccc2nc(-c3ccccn3)cc(C(=O)NCCc3ccc(F)cc3)c2c1	-8.3%
COc1ccc(-c2nc3cc(C)ccn3c2NCc2ccc3c(c2)OCO3)cc1	48.5% (active)
Cn1c(O)c(C=Nc2ccc(Br)cc2)sc1=O	53.6% (active)
COc1ccc2oc(C(=O)NCc3cc(OC)c(OC)cc3OC)c(C)c2c1	17.1%
COCCn1c(-c2ccc(OC)cc2)cnc1SCC(=O)Nc1cccc2ccccc12	-37.9%
CCCCOCCCNC(=O)C1c2ccccc2Oc2ccccc21	-0.9%
COc1ccc(CCNC(=O)COC(=O)/C=C/c2ccc(OCC#N)c(OC)c2)cc1	-30.9%
Cn1c(=O)c2nc3ccccc3nc2n(C)c1=O	-21.3%
O=C(C#Cc1ccccc1)c1ccco1	72.9% (active)
N#CCn1cnc2sc(-c3ccccc3)cc2c1=O	-27.8%
CCOc1ccc(N(C(=O)/C=C/C(=O)Nc2cc(C)on2)C(C(=O)NC2CCCC2)c2ccccc2C)cc1 (configuration not stated)	52.5%
CC(C(=O)N(C1CC1)C1(C(=O)Nc2ccccc2)CCCC1)N1C(=O)c2ccccc2C1=O (configuration not stated)	7.8%
CCOc1ccc2cc(/C=C/C(=O)c3ccco3)c(Cl)nc2c1	1.7%

SMILES	inhibition
CCc1nnc(NC(=O)c2nn(-c3ccccc3)nc2C)s1	-6.6%
Cc1cc(C)c(-n2c(SCCS(=O)(=O)c3ccc(F)cc3)n[nH]c2=O)c(C)c1	69.7% (active)
Cc1cc(OCC(=O)NCCc2cccc(F)c2)c2c(C)cc(=O)oc2c1	21.7%
CC1CC(C)CN(c2ncnc3c2cnn3-c2ccc(Cl)cc2)C1 (configuration not stated)	1.3%
Cc1ccc(N2CN=c3s/c(=C\c4cccnc4)c(=O)n3C2)cc1	84.1% (active)
CCOC(=O)CNC(c1ccccc1)c1cc(Br)ccc1NC(C)=O (configuration not stated)	-27.2%
CC1CCc2nc(/C(C#N)=C/c3ccncc3)sc2C1 (configuration not stated)	64.3% (active)
CCCCc1c(C)c(C#N)c2nc3ccccc3n2c1Cl	101% (active)
COCCC(=O)N1CCC(Oc2ccc(C(=O)N3C[C@H]4CC[C@H]3C4)cc2)CC1	-33%
O=C(/C=C/c1ccc(OCCCF)cc1)Nc1ccnc(-c2ccncc2)n1	89.5% (active)
O=C(O)c1ccc(N/N=C/c2cccc(F)c2)cc1	-22.9%
Cn1nccc1C(=O)NC1CCCc2c1cnn2-c1cc(F)cc(F)c1 (configuration not stated)	35.1%
O=C(O)c1cccc(N2C(=O)/C(=C/c3ccc([N+](=O)[O-])cc3)C=C2c2ccccc2)c1	55.4% (active)
O=c1cc(C(F)F)oc2c1ccc1ccccc12	27.3%
CCCCS(=O)(=O)/C=C\C1C2C=CC(C2)C1S(=O)(=O)CCCC (configuration not stated)	6.2%
CC1(C)CC(N2CCCCC2)=CC(=[N+]2CCCCC2)C1	36.9%
CCc1nnc(NC(=O)c2ccc(NC(=O)C(C)C)cc2)s1	-39.9%
COc1ccccc1-c1nc(C#N)c(N2CCN(Cc3ccccc3)CC2)o1	13.8%
CN(C)C(=O)CN1C(=O)NC2(CCCc3ccccc32)C1=O (configuration not stated)	-1.9%
CC1Cc2ccccc2N1c1ncnc2nc[nH]c12 (configuration not stated)	71.8% (active)
O=C(Cc1ccc(-c2ccccc2)cc1)NNC(=S)NCc1ccco1	41.4% (active)
COc1ccc(-c2nnc(SCC(=O)c3cc(C)n(Cc4cccs4)c3C)o2)cc1	-40.4%
COc1ccc(S(=O)Cc2ccc(C(=O)NCc3cccc(OC)c3)o2)cc1 (configuration not stated)	-16.8%
CC(C)NC(=O)CSc1nc(N)c(-c2ccccc2)c(=O)[nH]1	7.6%
CNc1ccc(/C=C(\C#N)c2ccccn2)cc1[N+](=O)[O-]	-34.3%

SMILES	inhibition
CC(C)N1CCC(N2CCN(Cc3nc4ccccc4s3)CC2CCO)CC1 (configuration not stated)	-1.8%
C1=Nc2c(Nc3ccccc3)ncnc2Oc2ccccc21	-21%
O=C(CSc1nc2ccccc2s1)NC1CCCC1	9.6%
COCCCNC(=S)NNC(=O)Cn1nc(C)c(Br)c1C	0.3%
COc1ccc(CN2CCSc3sccc3C2=O)cc1	-4.1%
COc1ccc(C(=O)/C(C#N)=N/Nc2ccc([N+](=O)[O-])cc2)cc1	82.5% (active)
COc1ccc(C(=O)/C=C/c2ccc(OC)c(O)c2)c(F)c1	36.2%
O=C(Nc1ccc(Cl)cc1)Nc1ccccc1Sc1ncc([N+](=O)[O-])s1	-6.5%
Cc1ccc(/C=C2/Sc3ccccc3N(CC(=O)NCC3CCCO3)C2=O)cc1 (configuration not stated)	-4.1%
COC(=O)c1cccc(NC(=O)/C=C/c2ccc3c(c2)OCO3)c1	69%
CC(=O)/C(C#N)=C1\NC(=O)C(Cc2cc(Cl)ccc2Cl)S1 (configuration not stated)	55% (active)
O=C(Nc1nc2cc3c(cc2s1)OCCO3)c1cccc(S(=O)(=O)N2CCOCC2)c1	5.8%
c1ccc(-c2ccc(-c3ccccn3)nn2)nc1	27.1%
O=S(=O)(Nc1cccc(S(=O)(=O)N2CCCCCC2)c1)c1ccccc1	-11.7%
Cc1c(C)c2c(OCC(=O)N3CCC(C(=O)O)CC3)cc3c(c2oc1=O)CCC(C)(C)O3	-8.2%
CC(=O)N1c2ccc(S(=O)(=O)N3CCC(C(=O)Nc4ccccn4)CC3)cc2CC1C (configuration not stated)	-41.4%
O=S(=O)(O)c1ccc(N=NNc2ccc(Br)cc2)cc1	-12.1%
CCOCCCNC(=S)N1CCN(Cc2ccco2)CC1	57.4% (active)
O=C(c1ccccc1)c1cncc(Br)c1	-4.9%
COc1ccc(Nc2ncnc3ccc([N+](=O)[O-])cc23)c(OC)c1	7%
Cc1ccc(N(CCC#N)C(=O)CSc2ccc3c(c2)OCCO3)cc1	3.9%
COC(=O)CNC(c1ccccc1)c1cc(Br)ccc1NC(=O)CCN1CCOCC1 (configuration not stated)	35.8%
CCOC(=O)N1CCN(C(=S)Nc2ccc3nc(N4CCN(CC)CC4)cc(C)c3c2)CC1	-21%
CCOC(=O)N1CCN=C1SCc1ccc(Cl)c(Cl)c1	-47.1%
CCCCC(=O)Nc1cc(NC(=O)CC)ccc1Cl	-13.8%

SMILES	inhibition
O=C(c1cc2cc(Cl)ccc2o1)N1CCCC1	-13%
COc1cccc(Nc2c(Nc3cccc(OC)c3)c(=O)c2=O)c1	-10.3%
NNC(=O)CSc1cccc2cccnc12	-24.8%
CN(C)CCCn1c(N)c(C#N)c2nc(C#N)c(C#N)nc21	76.3% (active)
Cc1cccc(C)c1Nc1nnc(SCC(=O)Nc2cc(S(=O)(=O)N3CCCCC3)ccc2Cl)s1	44.5%
CCCc1nc(SCC(=O)N2CCN(c3ccccc3)CC2)c2c(=O)n(C)c(=O)n(C)c2n1	9%
CCCCCCn1c(CN2CCCCC2C)nc2c1c(=O)n(C)c(=O)n2C (configuration not stated)	-20.6%
COc1ccc(Cn2c3nc4ccccc4nc3c3c(=O)n(Cc4ccco4)cnc32)cc1	32.5%
CC(=O)c1sc(N/N=C\c2cccc(Br)c2)nc1C	3.9%
COc1cc(NC(=O)CC(C)n2ccnc2)cc(OC)c1 (configuration not stated)	-0.2%
O=[N+]([O-])c1cc(CN2CCCC2)c2cccnc2c1O	2.2%
COc1ccccc1OCCCOc1ccc(/C=C2\SC(=O)NC2=O)cc1OC	54.4%
Nc1ccc(-c2nc3ccc(N)cc3s2)cc1	-7.4%
CCN(CC)c1ccc(/C=c2\sc3nc4ccccc4n3c2=O)c(O)c1	33.8%
CCCCCNC(=O)C(=O)C1C(=O)Nc2ccccc21 (configuration not stated)	0.6%
C/C(=N\NC(=O)c1cc2ccccc2cc1O)c1cccs1	5.7%
COc1cc(-c2c(-c3cccc(C)c3)oc3ccccc23)cc(OC)c1OC	4.2%
CN(C)C=NC(=O)c1cc(C(=O)c2ccc(Cl)cc2Cl)c[nH]1	59.7% (active)
COc1cc(NC(=O)c2ccc([N+](=O)[O-])o2)ccc1NC(=O)c1cccs1	9.1%
CC(=O)Nc1ccc(C2=NNC(=Nc3cccc(S(=O)(=O)N(C)C)c3)SC2)cc1	-32.6%
O=CN1CCN(C(=O)c2ccc(-c3nc4ccccc4s3)s2)CC1	-25.6%
CCCc1cc(-c2[nH]ncc2-c2ccc3c(c2)OCCCO3)c(O)cc1O	17.6%
